# From PubChem
# The full list was thinned out, with hits kept by preference.
# YB-1 expression: YB-1 expression inhibition; U2OS, qRT-PCR YB-1 vs CDIP delta delta Cp, 16 h; active compounds read high; zero = DMSO, each unit about twofold; delta delta Cp (YB-1 minus CDIP) (concentration not given with the values); hit rate 0.37% among 30,000;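 active means delta delta Cp rounded down to an integer at or above 3, about 3 SD of DMSO wells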;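 further: higher means less YB-1 transcript or more CDIP transcript relative to DMSO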
# PD-1 reverse act: activators reversing PD-1 mediated T-cell inhibition. 29,000 tested, under 10 active. activation, % (test concentration not listed). primary human CD4 T cells, PD-L1 beads, CellTiter-Glo 96 h. AID 2316; call rule not given here;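 further: 0% = median vehicle wells and 100% = positive control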
# NOMO-1 viab: STK33 inhibitor candidate reducing NOMO-1 cell viability. AID 2330. NOMO-1 AML viability, CellTiter-Glo luminescence, 72 h. inhibition, % (no concentration beside the values). hit rate 7.5% among 37,000; in the data active means inhibition above about 80%; inconclusive means no clear call, values can overlap the other calls
# ROS inducer: inducers of reactive oxygen species in cancer cells; ROS induction (% of piperlongumine), % at 10 µM; U2OS ROS induction, H2DCF-DA fluorescence; AID 624156; hit rate 2% among 46,000; in the data active means ROS induction above about 79%, passing the limit was not always enough; inconclusive means no clear call, values can overlap the other calls;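 further: 0% = DMSO vehicle median and 100% = reference compound median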
# Starred values were filed as active, the others as inactive; ? = inconclusive; . = no result shown.
SMILES,YB-1 expression,PD-1 reverse act,NOMO-1 viab,ROS inducer
C[C@@H]1CN([C@@H](C)CO)C(=O)c2cc(N(C)C)ccc2O[C@@H]1CN(C)Cc1ccc(C(=O)Nc2ccccc2N)cc1,0.21,-3,110*,14
CCOC(=O)c1cc(NC(=O)CSc2nnc(C)s2)ccc1Cl,.,0,12,.
C[C@H](CO)N1C[C@H](C)[C@H](CN(C)Cc2ccc(C(=O)Nc3ccccc3N)cc2)Oc2ccc(NC(=O)CCC(F)(F)F)cc2CC1=O,-0.5,-7,141*,-7
C[C@@H]1CN([C@H](C)CO)C(=O)Cc2cc(NC(=O)CCCCCC(=O)Nc3ccccc3N)ccc2O[C@H]1CN(C)Cc1ccc(Cl)c(Cl)c1,-0.11,-1,108*,60
C[C@@H]1CN([C@@H](C)CO)C(=O)c2cc(NC(=O)Nc3cccc4ccccc34)ccc2O[C@@H]1CN(C)Cc1ccc2c(c1)OCO2,0.24,-2,43,-8
CC(C)(C)c1ccc(C(=O)C(C#N)=C2SCCCS2)cc1,-1,-1,109*,27
C[C@@H]1CN([C@H](C)CO)C(=O)c2cccc(NC(=O)Nc3ccc(C(F)(F)F)cc3)c2O[C@@H]1CN(C)S(=O)(=O)c1cccs1,-0.058,.,101*,44
C[C@H](CO)N1C[C@H](C)[C@H](CN(C)Cc2ccc3c(c2)OCO3)Oc2ccc(NS(=O)(=O)c3ccc(F)cc3)cc2C1=O,-0.31,-1,112*,-3
CCOc1ccc2nc(Nc3nc(C)cc(=O)[nH]3)nc(C)c2c1,.,-4,18,-10
CSC(=NC1CCCCC1)Nc1cc(-c2ccccc2)[nH]n1,.,.,.,-2
C[C@@H]1C[C@H]2OCC3=CCC[C@H]([C@]1(CC(O)c1ccoc1)C(=O)O)[C@]32CO (some centres not stated),0.47,-5,120*,1
CC1CC(NC(=S)NCc2csc3ccccc23)CC(C)(C)C1 (configuration not stated),0.2,-2,109*,16
C[C@@H]1CN([C@@H](C)CO)C(=O)c2cccc(NC(=O)Nc3ccc(C(F)(F)F)cc3)c2O[C@@H]1CN(C)Cc1ccc2c(c1)OCO2,0.34,-2,106*,63
Cc1ccccc1NC(=O)CCc1nc(-c2ccccc2F)no1,.,0,24,12
COc1cc(O)cc(OC)c1OC,0.052,.,107*,31
C[C@@H]1CN([C@@H](C)CO)C(=O)c2cc(NC(=O)Cc3cn(C)c4ccccc34)ccc2O[C@@H]1CN(C)Cc1ccc2c(c1)OCO2,0.17,-2,57,40
C[C@@H]1CN([C@H](C)CO)C(=O)c2cccc(NC(=O)CCCCCC(=O)Nc3ccccc3N)c2O[C@@H]1CN(C)S(=O)(=O)c1ccc(F)cc1,-0.09,-1,72,6
C=C[C@]1(C)C[C@H](O)[C@H]2C(=C)C(=O)O[C@@H]2[C@H]1C(=C)CO,0.56,-1,53,15
C[C@@H]1CN([C@H](C)CO)C(=O)c2cc(NC(=O)Nc3cccc4ccccc34)ccc2O[C@H]1CN(C)Cc1ccc(Oc2ccccc2)cc1,0.03,-9,109*,26
COc1ccc(S(=O)(=O)N(C)C[C@@H]2Oc3ccc(NC(=O)Nc4ccc5c(c4)OCO5)cc3CC(=O)N([C@H](C)CO)C[C@@H]2C)cc1,-0.094,1,114*,9
N#CCN(CC#N)C(=O)C(Sc1ccccc1)c1ccccc1 (configuration not stated),.,.,.,13
COc1ccccc1CNc1nc2nc(C)cc(C)n2n1,.,.,-16,.
COC(=O)CNC(c1ccccc1)c1cc(Br)ccc1NC(=O)c1ccccc1Cl (configuration not stated),.,.,.,97*
CC1CC[C@@]2(OC1)O[C@H]1CC3C4CC=C5C[C@@H](O[C@@H]6O[C@H](CO)[C@@H](O[C@@H]7O[C@@H](C)[C@H](O)[C@@H](O)[C@H]7O)[C@H](O)[C@H]6O[C@@H]6O[C@@H](C)[C@H](O)[C@@H](O)[C@H]6O)CC[C@]5(C)C4CC[C@]3(C)[C@@]1(O)[C@@H]2C (some centres not stated),2,-15,119*,-42
C[C@H]1CN([C@@H](C)CO)C(=O)Cc2cc(NC(=O)Nc3ccc4c(c3)OCO4)ccc2O[C@H]1CN(C)C(=O)Nc1ccc2c(c1)OCO2,0.17,0,-1,0
SMILES,YB-1 expression,PD-1 reverse act,NOMO-1 viab,ROS inducer
Cc1ccc(S(=O)(=O)Nc2ccc3c(c2)C(=O)N([C@H](C)CO)C[C@@H](C)[C@H](CN(C)Cc2ccc(C(F)(F)F)cc2)O3)cc1,0.17,1,10,4
COc1c(O[C@@H]2O[C@H](CO)[C@@H](O)[C@H](O)[C@H]2O)cc2oc(-c3ccc(O)cc3)cc(=O)c2c1O,-0.17,0,84*,-6
O=C(/C=C/c1ccccc1)Nc1ccc(N2CCN(c3ccc(C(F)(F)F)cn3)CC2)nc1,.,.,.,-2
O=C(NCCC1=CCCCC1)c1ccc(Cn2c(=S)[nH]c3cc4c(cc3c2=O)OCO4)cc1,.,.,.,42
Cc1ccc2c(cnn2C(=O)CCCC(=O)NC2CCCC(C)C2C)c1 (configuration not stated),.,.,.,1
C[C@@H]1CCCCO[C@H](CN(C)Cc2ccc(Cl)c(Cl)c2)[C@@H](C)CN([C@H](C)CO)C(=O)c2cc(N(C)C)ccc2O1,0.4,-5,87*,30
COc1ccc(NC(=O)N(C)C[C@@H]2Oc3ccc(NC(=O)C4CC4)cc3CC(=O)N([C@H](C)CO)C[C@H]2C)cc1,-0.32,1,7,120*
COc1ccc(S(=O)(=O)Nc2ccc3c(c2)C(=O)N([C@H](C)CO)C[C@@H](C)[C@@H](CN(C)Cc2ccc(C(F)(F)F)cc2)O3)cc1,0.15,-1,108*,5
N#Cc1cc2c(OCC(O)CN3CCN(C(c4ccccc4)c4ccccc4)CC3)cccc2[nH]1 (configuration not stated),-0.7,.,116*,57
CC(C)=CCNc1ncnc2nc[nH]c12,.,.,.,-10
C[C@H]1CN([C@@H](C)CO)C(=O)c2cc(NC(=O)Nc3ccccc3)ccc2O[C@@H]1CN(C)Cc1ccc(Oc2ccccc2)cc1,-0.39,2,97*,34
COc1ccc(NC(=O)Nc2ccc3c(c2)C(=O)N([C@H](C)CO)C[C@H](C)[C@H](CN(C)Cc2ccc(Cl)c(Cl)c2)OCCCC[C@@H](C)O3)cc1,0.0047,-4,98*,40
C[C@@H]1CCCCO[C@@H](CN(C)C(=O)Nc2ccc(F)cc2)[C@@H](C)CN([C@H](C)CO)C(=O)c2cc(NC(=O)CCC(F)(F)F)ccc2O1,-0.03,0,7,140*
C=CCN1C(=O)[C@@]2(O[C@@H](CCn3cc(CCO)nn3)[C@H]([Si](C)(C)c3ccc(OC)cc3)[C@H]2C)c2cc(N3C(=O)c4cccc5cccc3c45)ccc21,-0.28,.,.,90*
Nc1cc(=O)nc(SCC(=O)NCc2ccccc2)n1-c1ccccc1,-0.18,0,9,-1
C[C@@H]1CCCCO[C@H](CN(C)S(=O)(=O)c2ccc(Cl)cc2)[C@@H](C)CN([C@H](C)CO)C(=O)c2cc(NC(=O)Nc3ccc(C(F)(F)F)cc3)ccc2O1,-0.044,-5,98*,25
CC(C)(C)c1ccc(-c2cc3ccccn3c2)cc1,10*,1,104*,7
C[C@@H]1CN([C@@H](C)CO)C(=O)c2cc(NC(=O)Nc3cccc4ccccc34)ccc2O[C@H]1CN(C)CC1CCCCC1,0.32,-1,56,7
C[C@H]1CN([C@@H](C)CO)C(=O)Cc2cc(NC(=O)Nc3cccc4ccccc34)ccc2O[C@H]1CN(C)Cc1ccc(Cl)c(Cl)c1,0.11,-1,88*,7
